Screening data from PubChem.
OPRM1-OPRD1 inv: inverse agonists of human mu-delta opioid receptor heterodimerization. P35372+P41143. cell-based MOR-DOR heterodimer luminescence, inverse agonism. inhibition, % at 9.3 µM. 0.21% of 340,000 active. AID 504357; in the data active means inhibition above about 22%, passing the limit was not always enough;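 further: 0% = cells with DMSO and 100% = wells without cells with DMSO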
MOR-DOR ag-1: OPRM1-OPRD1 heterodimerization agonism. P35372+P41143. cells, luminescence. activation, % at 9.3 µM. 0.3% of 340,000 active. AID 504326;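 further: 0% = vehicle-treated cells and 100% = reference agonist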
HTR5A inv ag: inverse agonist of human HTR5A in OPRM1-OPRD1 counter-screen | 0.083% of 340,000 active | HTR5A cell line, luminescence, inverse agonism | AID 504634 | inhibition, % at 9.3 µM; in the data active means inhibition mostly above about 23%, no sharp cut-off; inactive means mostly below about 18%;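 further: 0% = cells with DMSO and 100% = no-cell wells with DMSO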
Target sequence (P47898 whole entry, looked up): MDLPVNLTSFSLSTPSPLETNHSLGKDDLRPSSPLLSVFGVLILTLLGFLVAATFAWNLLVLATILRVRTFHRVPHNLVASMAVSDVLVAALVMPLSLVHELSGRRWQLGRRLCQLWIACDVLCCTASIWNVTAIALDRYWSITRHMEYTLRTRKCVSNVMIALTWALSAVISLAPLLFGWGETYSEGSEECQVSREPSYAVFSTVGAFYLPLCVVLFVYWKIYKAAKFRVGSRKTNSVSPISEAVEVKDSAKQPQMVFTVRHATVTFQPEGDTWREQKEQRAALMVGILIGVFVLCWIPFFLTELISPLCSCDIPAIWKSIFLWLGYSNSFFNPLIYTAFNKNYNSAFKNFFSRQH
HTR5A ag ctr: activates human HTR5A in OPRM1-OPRD1 agonist counter-screen | HTR5A agonist assay, luminescence, cell-based | activation, % at 9.3 µM | 0.61% of 340,000 active | P47898; in the data active means activation mostly above about 9.5%, no sharp cut-off; inactive means mostly below about 7.6%;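 further: 0% = cells with vehicle only and 100% = reference agonist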
MOR-DOR ag-2: counter-screen for HTR5A agonists: OPRM1-OPRD1 heterodimerization agonism; U2OS counter-screen cells, complementation luminescence, 3 h; activation, % at 9.3 µM; 13% of 800 active; shares compounds with HTR5A ag ctr
HTR5A ag conf: confirmation of human HTR5A agonists. shares compounds with HTR5A ag ctr. HTR5A agonist cell assay, luminescence. activation, % at 9.3 µM. 17% of 800 active. AID 504915; in the data active means activation above about 17%;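 further: 0% = cells with vehicle only and 100% = full reference agonist response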
* = called active by the depositor; x = not tested or not shown. Compounds with a hit are over-represented: about 1.1% of the library has one in this group of screens. Unless noted, no stated cut-off is given here; in the data, active means activation above about 18%; inactive means the rest.

SMILES | OPRM1-OPRD1 inv | MOR-DOR ag-1 | HTR5A inv ag | HTR5A ag ctr | MOR-DOR ag-2 | HTR5A ag conf
Cc1ccc(-c2n[nH]c(=O)c3ccccc23)cc1S(=O)(=O)Nc1ccccc1 | 2 | 0 | 7 | -2 | x | x
C=CCn1c(Br)nc2c1c(=O)[nH]c(=O)n2C | -1 | 0 | -47 | 18* | -1 | -1
O=C1C2ON(c3ccccc3)C(c3ccncc3)C2C(=O)N1c1ccc(N2CCOCC2)cc1 (stereo not drawn) | 4 | -1 | -56 | 20* | -2 | -5
O=C(CNS(=O)(=O)c1ccccc1)N1CCN(c2ccccc2)CC1 | -13 | 2 | -15 | 16* | 1 | 0
CC(C)CCCN1CCN=C1Nc1ccccc1 | 9 | -2 | 10 | 2 | x | x
CCOC(=O)c1cccc(NC(=O)C2CCC(CNc3c(N4CCOCC4)c(=O)c3=O)CC2)c1 (stereo not drawn) | 9 | -2 | -57 | 22* | 1 | 1
COc1ccccc1C(CNC(=O)c1cccc(S(=O)(=O)Nc2ccc(C)cc2)c1)N1CCCC1 (stereo not drawn) | 9 | -2 | -93 | 25* | 2 | 34*
COc1cccc(-c2sc3ccc(OC)cc3c2-c2ccc(OCCN3CCCC3)cc2)c1 | -25 | 5 | -27 | 7 | x | x
Cn1c(C2CCCCC2)nc2ccccc21 | 2 | 0 | -2 | 1 | x | x
O=C(COC(=O)c1ccccc1[N+](=O)[O-])NNC(=O)c1cccs1 | 7 | -1 | -3 | 16* | 0 | 0
CCn1c(N2CCN(C(=S)NCC(C)C)CC2)nc2ccccc21 | -1 | 0 | -10 | 6 | x | x
Fc1ccccc1N1CCN(C2CCN(Cc3c[nH]c4ccccc34)CC2)CC1 | 5 | -1 | -12 | 1 | x | x
CC(C)C(OC(=O)CN1C(=O)c2ccccc2C1=O)C(=O)NC1CCCCC1 (stereo not drawn) | 7 | -1 | -42 | 15* | 9 | 6
O=C1CC(c2c[nH]c3ccccc23)C(=O)N1 (stereo not drawn) | 13 | -2 | -7 | -1 | x | x
CCOC(=O)c1c(C)n(C)c2ccc(OC)c(NC(=O)CN3CCCCC3)c12 | 22 | -4 | 6 | 0 | x | x
CCn1ncc(/C=N\NC(=O)c2csc3ccccc23)c1C | 16 | -3 | -71 | 18* | 49* | -4
Cc1ccc(C2=NN(C(=O)CCl)C(c3cccs3)C2)o1 (stereo not drawn) | -48 | 9 | -41 | 16* | 21* | 17*
Cc1ccc(OCc2nc3ccccc3[nH]2)cc1 | -3 | 0 | 12 | -4 | x | x
CCNC(=O)c1ccc(-n2nc(C(F)(F)F)c3c2CCCC3)cc1 | 4 | -1 | -79 | 16* | 1 | 36*
NC(=O)C1CCCN(C(=O)CCc2nnc(C3(c4ccc(Cl)cc4)CCC3)o2)C1 (stereo not drawn) | 19 | -4 | -16 | 7 | x | x
COCC(=O)N1CCC(Oc2ccc(C(=O)N3C[C@@H](C)O[C@@H](C)C3)cc2)CC1 | 9 | -3 | 4 | 1 | x | x
Cc1nc(NC(=O)/C=C/c2ccccc2)sc1C(=O)Nc1ccc(Cl)cc1 | -58 | 12 | -49 | 17* | 4 | 4
COc1ccc(S(=O)(=O)NCc2csc(-c3cccnc3)n2)cc1 | 9 | -1 | -24 | -2 | x | x
O=C(COC(=O)[C@@H]1CCCN1S(=O)(=O)c1ccccc1F)NCc1ccc2c(c1)OCO2 | 12 | -3 | -44 | 17* | 1 | 5
CCn1c2ccccc2c2cc(NC(=O)CSc3nnc(-c4ccc(OC)cc4)n3N)ccc21 | -73 | 14 | -49 | 19* | 8 | 6
SMILES | OPRM1-OPRD1 inv | MOR-DOR ag-1 | HTR5A inv ag | HTR5A ag ctr | MOR-DOR ag-2 | HTR5A ag conf
COc1ccccc1NC(=O)CCN1CCN(Cc2ccccc2)CC1 | -6 | 1 | -54 | 21* | 2 | 4
COc1ccc(NC(=O)CSc2nc3ccccc3c(=O)[nH]2)cc1S(N)(=O)=O | 13 | -3 | -50 | 21* | 0 | 6
O=C(c1ccc(-n2cccc2)cc1)N1CCOCC1 | 12 | -2 | -14 | -1 | x | x
COc1cccc(/C=C2\C(=O)C(=O)c3ccccc32)c1 | -10 | 2 | 4 | -1 | x | x
O=C(Nc1ccccc1Cl)C1CCCN1C(=O)OCc1ccccc1 (stereo not drawn) | 12 | -2 | 18 | -2 | x | x
Cc1ccc(NC(=O)CCCSc2nc3ccccc3[nH]2)cc1 | 11 | -2 | 1 | 0 | x | x
COc1ccc2oc(=O)c(C(=O)N3CCc4ccccc43)cc2c1 | 4 | -1 | -6 | 15* | 3 | 6
Cc1cc(C)c(S(=O)(=O)N2CCN(C(=O)CCn3nc(C)c(C)c3C)CC2)c(C)c1 | 0 | 0 | -47 | 16* | 1 | 1
Cc1nn(Cc2ccccc2Cl)c(C)c1NC(=O)CCCn1nc(C)c([N+](=O)[O-])c1C | 8 | -1 | 13 | 4 | x | x
CN(Cc1ccccc1)S(=O)(=O)c1ccc2c(c1)n(C)c(=O)n2C | -34 | 6 | -57 | 16* | 0 | -1
Cc1cc(C)c(C#N)c(SCC(=O)Nc2cccc(S(=O)(=O)N3CCCC3)c2)n1 | -77 | 12 | -45 | 15* | -4 | -1
Cc1ccc(Nc2nc(N)nc(CN3CCCCCC3)n2)c(C)c1 | 13 | -3 | -13 | 6 | x | x
Cc1ccc(S(=O)(=O)NC(=NC2CCCCC2)c2ccc(Cl)cc2)cc1 | -11 | 1 | -43 | 14* | 2 | 4
O=C(NCc1ccc2c(c1)OCO2)c1cc(-c2ccccc2Cl)on1 | -2 | 0 | -15 | 0 | x | x
Cn1ccnc1C(=O)c1ccc(S(=O)(=O)N2CCCC2)cc1 | 4 | -1 | 6 | -2 | x | x
COc1ccc(-c2cc(-c3c(O)c(OC)c4occc4c3OC)[nH]n2)cc1OC | -9 | 2 | -1 | 5 | x | x
CCC1=C(OC(=O)N(CC)CC)N2C(=O)OC(=NCC3CC3)[C@]2(C)[C@H]2C1=CC[C@H]1C(=O)NC(=O)[C@H]12 | 12 | -2 | -20 | -3 | x | x
O=C(CSc1nc2[nH]ncc2c(=O)[nH]1)Nc1ccccc1 | 1 | 0 | -3 | 1 | x | x
CC(C)Oc1ccc(C2CNC(=O)C2)cc1 (stereo not drawn) | -6 | 1 | -60 | 23* | 1 | 65*
Cc1ccc(C(=O)O/N=C2\CCSc3ccc(C)cc32)cc1 | -1 | 0 | -89 | 37* | 2 | 1
COc1nccc(C(F)(F)F)c1C(=O)NC(=O)Nc1c(C)cccc1C | -4 | 1 | 14 | 1 | x | x
CCOC(=O)c1c(C)[nH]c(C(=O)CSc2ccc(Cl)cc2)c1C | -13 | 2 | -30 | 15* | 4 | 9
COC(=O)c1cc(-c2c[nH]c3ccccc23)n[nH]1 | 7 | -2 | -160 | 30* | 10 | 0
O=C(COC(=O)CN1C(=O)c2ccccc2C1=O)Nc1ccccc1[N+](=O)[O-] | -3 | 1 | 14 | -6 | x | x
